According to PubChem BioAssay AID1159580 (chemical genetic matrix, 2015):
About 2,000 (36%) of roughly 5,500 compounds were called active. Inconclusive results (about 18%) are left out. No stated cut-off is given here; in the data, active means normalized growth mostly below about 0.91 (no sharp cut-off); inconclusive means no clear call, values can overlap the other calls; inactive means mostly above about 0.92. This is one part of the list.

Experiment: chemical genetic growth profiling, strain panel (AID 1159580);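 further: tested at 20 µM; growth read once vehicle control cultures reached saturation at 30 °C; 1 = growth at the plate median or of vehicle wells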
Details: growth OD

Measured: normalized growth

Cc1onc(-c2ccccc2)c1C(=O)NC1C(=O)N2[C@@H]1SC(C)(C)[C@@H]2C(=O)O (some centres not stated)
inactive: S. cerevisiae deletion strains, locus YJR075W, strain HOC1, stronger effect = lower value 1.02 | S. cerevisiae deletion strains, locus YKL009W, strain mrt4, stronger effect = lower value 1.01 | S. cerevisiae deletion strains, locus YKL068W, stronger effect = lower value 1.01 | S. cerevisiae deletion strains, locus YKL085W, strain MDH1 (second series), stronger effect = lower value 1.01 | S. cerevisiae deletion strains, locus YKL085W, strain MDH1, stronger effect = lower value 1.01 | S. cerevisiae deletion strains, locus YKL160W, strain elf1, stronger effect = lower value 1.06 | S. cerevisiae deletion strains, locus YKL190W, strain CNB1, stronger effect = lower value 1.01 | S. cerevisiae deletion strains, locus YKR001C, strain vps1, stronger effect = lower value 1.01 | S. cerevisiae deletion strains, locus YKR026C, strain gcn3, stronger effect = lower value 1.02 | S. cerevisiae deletion strains, locus YKR091W, strain srl3, stronger effect = lower value 1.01 | S. cerevisiae deletion strains, locus YLL001W, strain dnm1, stronger effect = lower value 1.02 | S. cerevisiae deletion strains, locus YLL026W, stronger effect = lower value 1.01 | S. cerevisiae deletion strains, locus YLL041C, strain sdh2, stronger effect = lower value 1.01 | S. cerevisiae deletion strains, locus YLR027C, strain aat2, stronger effect = lower value 1.01 | S. cerevisiae deletion strains, locus YLR039C, strain RIC1, stronger effect = lower value 1.01 | S. cerevisiae deletion strains, locus YLR058C, strain SHM2, stronger effect = lower value 1.01 | S. cerevisiae deletion strains, locus YLR102C, strain apc9, stronger effect = lower value 1 | S. cerevisiae deletion strains, locus YLR113W, strain HOG1, stronger effect = lower value 0.975 | S. cerevisiae deletion strains, locus YLR221C, strain rsa3, stronger effect = lower value 1.03 | S. cerevisiae deletion strains, locus YLR258W, strain gsy2, stronger effect = lower value 1.02 | S. cerevisiae deletion strains, locus YLR262C, strain YPT6 (second series), stronger effect = lower value 1.05 | S. cerevisiae deletion strains, locus YLR262C, strain YPT6, stronger effect = lower value 1.04 | S. cerevisiae deletion strains, locus YLR268W, strain sec22, stronger effect = lower value 1.05 | S. cerevisiae deletion strains, locus YLR320W, strain mms22, stronger effect = lower value 1.04 | S. cerevisiae deletion strains, locus YLR330W, strain CHS5, stronger effect = lower value 1.01 | S. cerevisiae deletion strains, locus YLR342W, strain FKS1 (second series), stronger effect = lower value 1.01 | S. cerevisiae deletion strains, locus YLR342W, strain FKS1, stronger effect = lower value 1.02 | S. cerevisiae deletion strains, locus YLR357W, strain rsc2, stronger effect = lower value 1.09 | S. cerevisiae deletion strains, locus YLR370C, strain arc18, stronger effect = lower value 1.02 | S. cerevisiae deletion strains, locus YLR371W, strain rom2, stronger effect = lower value 1.01 | S. cerevisiae deletion strains, locus YLR384C, strain iki3, stronger effect = lower value 1.03 | S. cerevisiae deletion strains, locus YLR418C, strain cdc73, stronger effect = lower value 0.998 | S. cerevisiae deletion strains, locus YML016C, strain PPZ1, stronger effect = lower value 1.01 | S. cerevisiae deletion strains, locus YML032C, strain rad52, stronger effect = lower value 1.03 | S. cerevisiae deletion strains, locus YML120C, strain ndi1, stronger effect = lower value 1.02 | S. cerevisiae deletion strains, locus YML124C, strain tub3, stronger effect = lower value 1.01 | S. cerevisiae deletion strains, locus YMR058W, strain fet3, stronger effect = lower value 1.01 | S. cerevisiae deletion strains, locus YMR078C, strain ctf18, stronger effect = lower value 1.01 | S. cerevisiae deletion strains, locus YMR125W, strain sto1, stronger effect = lower value 1.02 | S. cerevisiae deletion strains, locus YMR129W, stronger effect = lower value 1.01 | S. cerevisiae deletion strains, locus YMR205C, strain PFK2, stronger effect = lower value 1.05 | S. cerevisiae deletion strains, locus YMR223W, strain ubp8, stronger effect = lower value 0.975 | S. cerevisiae deletion strains, locus YMR231W, strain pep5, stronger effect = lower value 1.02 | S. cerevisiae deletion strains, locus YMR263W, strain SAP30, stronger effect = lower value 1.01 | S. cerevisiae deletion strains, locus YMR307W, strain GAS1, stronger effect = lower value 0.981 | S. cerevisiae deletion strains, locus YNL067W, strain RPL9B, stronger effect = lower value 1.02 | S. cerevisiae deletion strains, locus YNL071W, strain lat1, stronger effect = lower value 1.01 | S. cerevisiae deletion strains, locus YNL128W, strain TEP1, stronger effect = lower value 1 | S. cerevisiae deletion strains, locus YNL153C, strain GIM3, stronger effect = lower value 1.01 | S. cerevisiae deletion strains, locus YNL183C, strain NPR1, stronger effect = lower value 0.946 | S. cerevisiae deletion strains, locus YNL209W, strain ssb2, stronger effect = lower value 1.01 | S. cerevisiae deletion strains, locus YNL233W, strain BNI4, stronger effect = lower value 1 | S. cerevisiae deletion strains, locus YNL248C, strain rpa49, stronger effect = lower value 1.01 | S. cerevisiae deletion strains, locus YNL250W, strain rad50, stronger effect = lower value 1.01 | S. cerevisiae deletion strains, locus YNL271C, strain bni1, stronger effect = lower value 1.01 | S. cerevisiae deletion strains, locus YNL298W, strain CLA4, stronger effect = lower value 1.02 | S. cerevisiae deletion strains, locus YNL307C, strain MCK1, stronger effect = lower value 1.01 | S. cerevisiae deletion strains, locus YNL322C, strain KRE1 (second series), stronger effect = lower value 1.03 | S. cerevisiae deletion strains, locus YNL322C, strain KRE1, stronger effect = lower value 1 | S. cerevisiae deletion strains, locus YNR049C, strain mso1, stronger effect = lower value 1.02 | S. cerevisiae deletion strains, locus YNR052C, strain pop2, stronger effect = lower value 1 | S. cerevisiae deletion strains, locus YOL006C, strain TOP1, stronger effect = lower value 1.02 | S. cerevisiae deletion strains, locus YOL012C, strain htz1 0.833 | S. cerevisiae deletion strains, locus YOL147C, strain pex11, stronger effect = lower value 1.01 | S. cerevisiae deletion strains, locus YOR001W, strain rrp6, stronger effect = lower value 0.971 | S. cerevisiae deletion strains, locus YOR061W, strain CKA2, stronger effect = lower value 1.01 | S. cerevisiae deletion strains, locus YOR069W, strain VPS5, stronger effect = lower value 1.01 | S. cerevisiae deletion strains, locus YOR070C, strain gyp1, stronger effect = lower value 1.02 | S. cerevisiae deletion strains, locus YOR080W, strain dia2, stronger effect = lower value 1.02 | S. cerevisiae deletion strains, locus YOR083W, strain WHI5, stronger effect = lower value 1.04 | S. cerevisiae deletion strains, locus YOR106W, strain vam3, stronger effect = lower value 1.03 | S. cerevisiae deletion strains, locus YOR136W, strain idh2, stronger effect = lower value 0.992 | S. cerevisiae deletion strains, locus YOR144C, strain elg1, stronger effect = lower value 1.01 | S. cerevisiae deletion strains, locus YOR184W, strain ser1, stronger effect = lower value 1.01 | S. cerevisiae deletion strains, locus YOR231W, strain MKK1, stronger effect = lower value 1.01 | S. cerevisiae deletion strains, locus YOR265W, strain rbl2, stronger effect = lower value 1.01 | S. cerevisiae deletion strains, locus YOR270C, strain vph1, stronger effect = lower value 1.02 | S. cerevisiae deletion strains, locus YOR290C, strain snf2, stronger effect = lower value 1.02 | S. cerevisiae deletion strains, locus YOR316C, strain cot1, stronger effect = lower value 1.01 | S. cerevisiae deletion strains, locus YPL051W, strain arl3, stronger effect = lower value 1.01 | S. cerevisiae deletion strains, locus YPL055C, strain LGE1, stronger effect = lower value 1.05 | S. cerevisiae deletion strains, locus YPL078C, strain atp4, stronger effect = lower value 1.01 | S. cerevisiae deletion strains, locus YPL106C, strain sse1, stronger effect = lower value 1.04 | S. cerevisiae deletion strains, locus YPL240C, strain hsp82, stronger effect = lower value 1.02 | S. cerevisiae deletion strains, locus YPL241C, strain CIN2, stronger effect = lower value 1.01 | S. cerevisiae deletion strains, locus YPL256C, strain CLN2, stronger effect = lower value 0.98 | S. cerevisiae deletion strains, locus YPR119W, strain clb2, stronger effect = lower value 1 | S. cerevisiae deletion strains, locus YPR141C, strain kar3, stronger effect = lower value 1.02 | S. cerevisiae deletion strains, locus YPR163C, strain tif3, stronger effect = lower value 1.02 | S. cerevisiae deletion strains, locus YPR167C, strain met16, stronger effect = lower value 1.01 | S. cerevisiae deletion strains, strain wtn01, stronger effect = lower value 1.04 | S. cerevisiae strains, strain wild type, stronger effect = lower value 1
